{
  "source": "PubChem BioAssay AID504408",
  "about": "(Broad Institute, 2011)",
  "note": "Hit rate of the full screen: of about 300,000 compounds, about 5,200 (1.7%) were called active. The list comes from a sample in which actives are over-represented; it also holds similar structures and randomly drawn compounds. A number with no mark means an inactive call.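 How the source made its calls: active means mean replicate activation of at least 50% with a set share of replicates each reaching 50%; inconclusive means only one of those two conditions met; inactive means mean below 50% and too few replicates reaching it.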",
  "data": [
    {"assay": "HSF-1 activators, primary screen, NIH3T3-HGL cells, MG132 stress, luminescence, single point (AID 504408);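 further: 0% = median of the neutral control wells and 100% = twice that signal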", "conditions": "NIH3T3-HGL HSF-1 luciferase reporter, MG132, 8 h; at 9 µM; hits give high values; 100% = twice DMSO control signal", "values": [
      {"smiles": "Cc1cn(COC/C=C/c2ccccc2)c(=O)[nH]c1=O", "activation": "-6.12%"},
      {"smiles": "Cc1cc(Br)ccc1NC(=O)CN(C)C(=O)CN1C(=O)NC2(CCCC2)C1=O", "activation": "6.32%"},
      {"smiles": "Cc1ccc(NC(=O)CSc2nc(=O)n(CCN(C)C)c3c2CCCC3)c(C)c1", "activation": "-10.7%"},
      {"smiles": "COc1cccc(N(CC(=O)Nc2cccc(N(C)S(C)(=O)=O)c2)S(C)(=O)=O)c1", "activation": "12.3%"},
      {"smiles": "CCc1ccc(N(CC(=O)Nc2sc3c(c2C(=O)OC)CCCC3)S(C)(=O)=O)cc1", "activation": "59.7% (active)"},
      {"smiles": "COc1cc(SC)ccc1C(=O)Nc1cc(C)ccn1", "activation": "55.7% (active)"},
      {"smiles": "COc1cccc(NC(=O)CSc2nnc(-c3cccnc3)o2)c1", "activation": "11.6%"},
      {"smiles": "COc1ccc(OCCCON2C(=O)c3ccccc3C2=O)cc1", "activation": "3.41%"},
      {"smiles": "CCC(=O)Nc1ccc(C(=O)Nc2cccc(OC)c2)cc1", "activation": "11.2%"},
      {"smiles": "Cc1nn2cc(-c3ccc(Cl)cc3)cnc2c1Br", "activation": "58.7% (active)"},
      {"smiles": "CCOC(=O)c1c(NC(=O)C2CC=CCC2C(=O)O)sc(C)c1CC", "note": "(stereo not given)", "activation": "-15%"},
      {"smiles": "CN(c1cccc(NC(=O)c2ccc(CN3CCc4ccccc4C3)cc2)c1)S(C)(=O)=O", "activation": "21.2%"},
      {"smiles": "COc1cc2c(cc1OC)CN(C(=O)c1cc(S(=O)(=O)N3CCCCC3)ccc1Cl)CC2", "activation": "31.4%"},
      {"smiles": "O=[N+]([O-])c1ccccc1/C=C/CN1CCC(O)CC1", "activation": "-18.5%"},
      {"smiles": "CCC(=O)NC(=S)Nc1ccc(NC(=O)c2ccco2)c(Cl)c1", "activation": "7.81%"},
      {"smiles": "[O-][n+]1ccc(OCc2ccccc2)cc1", "activation": "-6.48%"},
      {"smiles": "COc1cccc(C(=O)NCCS(=O)(=O)NCC2CCCO2)c1", "note": "(stereo not given)", "activation": "-6.64%"},
      {"smiles": "CCC(C)N(C(=O)CSc1ncnc2c1cnn2-c1ccccc1)C1CCS(=O)(=O)C1", "note": "(stereo not given)", "activation": "-5.54%"},
      {"smiles": "O=C(NCCC1CCCCN1S(=O)(=O)c1ccc(Cl)cc1)C(=O)NCc1ccco1", "note": "(stereo not given)", "activation": "22.8%"},
      {"smiles": "O=C(Nc1cccnc1Cl)c1cc(-c2ccccc2O)on1", "activation": "11.3%"},
      {"smiles": "CC(=O)CC[C@@H](C)O[C@@H]1OC(C)[C@H](O)CC1O", "note": "(stereo not given in full)", "activation": "-8.11%"},
      {"smiles": "O=C(/C=C/c1ccc([N+](=O)[O-])o1)NNC(=O)c1ccc(F)cc1", "activation": "71.3% (active)"},
      {"smiles": "CC(Oc1ccc(Cl)cc1)C(=O)Nc1ncccn1", "note": "(stereo not given)", "activation": "9.27%"},
      {"smiles": "COc1ccccc1NS(=O)(=O)c1ccc(C(=O)N2CCN(c3ccccc3O)CC2)cc1", "activation": "14.5%"},
      {"smiles": "Cc1cc(=O)oc2cc(NC(=O)C(C)Oc3ccccc3)ccc12", "note": "(stereo not given)", "activation": "-3.4%"},
      {"smiles": "CCC(=O)/C(=C(/O)c1ccccc1)c1nc2ccccc2[nH]1", "activation": "4.66%"},
      {"smiles": "O=C(O)c1cccc(S(=O)(=O)Nc2ccc(O)cc2Sc2nc3ccccc3s2)c1", "activation": "1.08%"},
      {"smiles": "Cc1ccc(CSCC(=O)N(C)CC(=O)Nc2cccc(F)c2)cc1", "activation": "4.88%"},
      {"smiles": "O=C(O)CC1=C(Nc2ccccc2)C(=O)N(c2ccccc2)C1c1ccc(Cl)cc1", "note": "(stereo not given)", "activation": "65.5% (active)"},
      {"smiles": "COc1ccc(N2CCN(C(=O)CCNC(=O)c3ccc(Br)cc3)CC2)cc1", "activation": "6.12%"}
    ]}
  ]
}
